In PubChem BioAssay AID1347383 (Zoeller Lab, School of Medicine, Boston University, 2020):
Activity calls are given as the source filed them.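 How the source made its calls: active means cell survival after UV exposure 2 SD above solvent-only control wells at 10 µM, confirmed on one or two repeats; inactive means the rest.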

Assay: cell survival after pyrene fatty acid photosensitization – ZR-82 cells, Analyticon library, screen 2, phospholipid biosynthesis inhibitor project, primary screen (AID 1347383);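 further: survival reflects blocked phospholipid synthesis cutting uptake of the phototoxic fatty acid; compound and fatty acid exposure 3 h then viability read next day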
Conditions: ZR-82 CHO cells, pyrene-fatty acid UV killing, CellTiter Blue; at 10 µM; peroxisome-deficient CHO-K1 variant; with DGAT-1, DGAT-2 and ACAT inhibitors
With CC1=C2C=C(CO)C(CO)CCC2(C)CCC1=O (centres undefined) the outcome was “inactive”. With COc1ccc2cc3[n+](cc2c1OC)CCc1cc2c(cc1-3)OCO2 the outcome was “inactive”. With Nc1ncnc2c1ncn2[C@@H]1O[C@H](CO)C[C@H]1O the outcome was “inactive”. In the case of COc1cc(O)c2c(=O)c(-c3ccc(O)cc3O[C@@H]3O[C@H](CO)[C@@H](O)[C@H](O)[C@H]3O)coc2c1, the outcome is reported as “inactive”. In the case of O=C1CC(c2ccc(O)cc2)Oc2ccccc21 (centres undefined), the outcome is reported as “inactive”. With Cc1c(O)cc(O)c2c1OC(c1ccccc1)CC2=O (centres undefined) the outcome was “inactive”. With CC(C)=CCc1c(O)cc2oc3cc(C)cc(O)c3c2c1C the outcome was “inactive”. For O=C(O)c1cc(O)c2c(c1)C(=O)c1cc(O)cc(O)c1C2=O, the outcome was “inactive”. In the case of COCc1c(OC)cc2c(c1O)C(O)OCC2 (centres undefined), the outcome is reported as “inactive”. In the case of C=C[C@@]12COC(=O)C(=C)[C@@H]1[C@@H](O)[C@H](C(=C)C(=O)OC)[C@@H](O)C2, the outcome is reported as “inactive”. For CC1CCC2C(C(=O)O)=CC3C(O)C(C)(C)CC123 (centres undefined), the outcome was “inactive”. With C/C=C/[C@@H]1C=C[C@@H]2C[C@H](C)CC[C@H]2[C@]1(C)C(O)=C1C(=O)[C@@H](CO)N(C)C1=O the outcome was “inactive”. For Oc1ccccc1-c1c(O)cc(O)c(-c2ccccc2)c1O, the outcome was “inactive”. For COc1cc(C2OC(c3ccc(O)c(OC)c3)C(C)C2C)ccc1O (centres undefined), the outcome was “active”. For O=c1ccc2cc3ccoc3cc2o1, the outcome was “inactive”. With O=c1c(-c2ccc(O)cc2)coc2cc(O)ccc12 the outcome was “inactive”. For CC1CCC2(C(=O)O)CCC3(C)C(C=CC4C5(C)CC(O)C(O)C6(C)COC(CC43C)C65)C2C1(C)O (centres undefined), the outcome was “inactive”. For O=C(/C=C/C=C/c1ccc2c(c1)OCO2)N1CCCCC1, the outcome was “inactive”. For C#CC(O)COc1ccc(C(=O)O)cc1 (centres undefined), the outcome was “inactive”. In the case of O=C(O)/C=C/c1ccc(O[C@@H]2O[C@H](CO)[C@@H](O)[C@H](O)[C@H]2O)cc1, the outcome is reported as “inactive”. With CCCCCCC1OC23OC1CCC2CCC(O)C3O (centres undefined) the outcome was “inactive”. In the case of C[C@@H]1O[C@@H](Oc2c(-c3ccc(O)c(O)c3)oc3cc(O)cc(O)c3c2=O)[C@H](O)[C@H](O)[C@H]1O, the outcome is reported as “inactive”. In the case of CC1C=CC2CCCCC2C1CCC1CC(O)CC(=O)O1 (centres undefined), the outcome is reported as “inactive”. For C=C1C(=O)O[C@@H]2C3=C(C)CCC[C@]3(C)CC[C@@]12O, the outcome was “inactive”. With N#CC(OC(=O)c1ccccc1)c1ccccc1 (centres undefined) the outcome was “inactive”. With COc1c2cc(c(O)c1OC)CCCCC(O)CCc1ccc(O)c-2c1 (centres undefined) the outcome was “inactive”. With C[C@]12CC(=O)C3C[C@@]1(O)OC(O2)[C@H]3COC(=O)c1ccccc1 the outcome was “inactive”. In the case of COc1ccc(-c2coc3cc(O[C@@H]4O[C@H](CO)[C@@H](O)[C@H](O)[C@H]4O)ccc3c2=O)cc1, the outcome is reported as “inactive”. With COc1c(OC)c(O)c2c3c(cc4ccccc42)NC(=O)c13 the outcome was “inactive”. For CC(=O)OC/C(=C\COc1cc(=O)oc2cccc(C)c12)CCC=C(C)C, the outcome was “inactive”. For COc1cc(O)c2c(=O)c3cc(O)c(O)cc3oc2c1, the outcome was “inactive”. In the case of O=C(O)CCc1c(O)ccoc1=O, the outcome is reported as “inactive”. For COc1c2c(c(OC)c3oc(=O)ccc13)OC(C)(C)C(O)C2O (centres undefined), the outcome was “inactive”. In the case of CC(=O)Oc1ccc2c(C)cc(=O)oc2c1, the outcome is reported as “inactive”. In the case of CC[C@H]1C(=O)CC2C3CCC4C[C@@H](O)[C@]5(O)C[C@]4(CO5)C3CC[C@@]21C (some centres undefined), the outcome is reported as “inactive”. With OCc1ccccc1O[C@@H]1O[C@H](CO)[C@@H](O)[C@H](O)[C@H]1O the outcome was “inactive”. For Cc1coc2c1CC1OC1(C)CCC1OC1(C)C2 (centres undefined), the outcome was “inactive”. With COc1c(C)c2c(c(O)c1C/C=C(\C)CCCC(C)C(=O)O)C(=O)OC2 (centres undefined) the outcome was “inactive”. With C=C(COC(=O)C(C)C)C1Oc2cc(C(C)=O)ccc2C1OC(=O)C(C)C (centres undefined) the outcome was “inactive”.
